Tb PYK inh = qHTS of Trypanosoma Brucei Inhibitors; TbPYK enzyme, Kinase-Glo Plus ATP luminescence, 45 min; Potency, µM (titrated, usually from 76.8 µM), for the others: at the highest dose activity, negative = inhibition, hits mostly inhibitors; 410,000 tested, 0.12% active; also: nearly all actives have a fitted effect of over 50% in size
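In this concentration-response screen, enzyme-free wells defined baseline while DMSO plates tracked drift. Each reaction combined TbPYK, substrate, compound and 130 uM ADP for 45 min at room temperature. Kinase-Glo Plus luminescence gave the signal.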
RE007 growth inh = qHTS Assay for Inhibitors of the HIV-1 protein Vpr; S. pombe RE007 Vpr strain, BacTiter-Glo ATP luminescence, 24 h; Potency, µM (top dose mostly 92.2 µM), without a hit: at the top dose activity change, negative = less growth, most hits filed as inhibitors; 360,000 tested, 0.21% active; active = well fitted falling curve with a large enough effect; inconclusive = small, poorly fitted or top-dose-only effect; inactive = no such curve, though single readings can be large or run the other way; also: nearly all actives have a fitted effect of over 50% in size
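Fission yeast RE007 carrying one integrated HIV-1 vpr copy, seeded at OD 0.01 in PMG+AL medium with 23 nL pinned compound. Grown 24 h at 30 degrees; viability read by BacTiter-Glo luminescence after 5 min.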
LmPK inh = qHTS Assay for Inhibitors of Leishmania Mexicana Pyruvate Kinase (LmPK) | Q27686 | purified LmPK, Kinase-Glo ATP luminescence, 1 h | Potency, µM (titrated, usually from 57.5 µM), for the others: at the highest dose activity change, negative = inhibition, most hits filed as inhibitors | 290,000 tested, 0.37% active | AID 1721, 2009
Target sequence (Q27686 whole entry, looked up): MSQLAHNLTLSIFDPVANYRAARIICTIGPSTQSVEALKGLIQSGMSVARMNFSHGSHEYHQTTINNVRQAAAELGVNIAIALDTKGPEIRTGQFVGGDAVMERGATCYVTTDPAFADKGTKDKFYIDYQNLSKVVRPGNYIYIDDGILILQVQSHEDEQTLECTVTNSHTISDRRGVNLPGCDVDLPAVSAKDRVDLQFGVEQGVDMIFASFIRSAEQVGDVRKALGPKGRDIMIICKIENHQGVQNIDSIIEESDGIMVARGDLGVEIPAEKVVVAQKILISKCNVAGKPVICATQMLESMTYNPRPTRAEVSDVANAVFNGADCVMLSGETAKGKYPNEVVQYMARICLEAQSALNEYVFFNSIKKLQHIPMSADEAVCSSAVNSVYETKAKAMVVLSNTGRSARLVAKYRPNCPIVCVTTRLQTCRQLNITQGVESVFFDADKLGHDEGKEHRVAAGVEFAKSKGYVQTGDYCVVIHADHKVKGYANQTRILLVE
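qHTS format; LmPK 0.1 nM; substrates PEP 0.5 mM and ADP 0.1 mM. One-hour room-temperature incubation, then coupled luciferase luminescence; 0.5 nM enzyme wells mark activation.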
Sm TGR inh = qHTS Assay for the Inhibitors of Schistosoma Mansoni Peroxiredoxins; AID 485364, 2010; Potency, µM (highest dose often 114 µM), for the others: top-dose activity change, negative = inhibition, most hits filed as inhibitors; 360,000 tested, 3% active; Schistosoma mansoni thioredoxin glutathione reductase (TGR), Q962Y6; purified TGR, DTNB reduction, TNB absorbance 405 nm; also: nearly all actives have a fitted effect of over 60% in size
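Kinetic colorimetric format: TGR-catalysed, NADPH-driven DTNB reduction monitored via TNB absorbance. Enzyme dispensed at 20 nM; compound exposure 15 min at room temperature before reaction start.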
An asterisk follows results filed as active; ? = inconclusive; nt = no result shown; [ ] = another dose, or the depositor's remark. Compounds with a hit are over-represented: about 3% of the library has one in this group of screens. Unless noted, calls follow the shape of the dose curve; as a rule, active = well fitted curve in the direction sought with a large enough effect; inconclusive = small, poorly fitted or top-dose-only effect, or another doubt; inactive = no such curve, though single readings can be large; an effect the other way counts as inactive or inconclusive. % is scaled to controls: 0 for no effect and ±100 for the full control effect; potency is read from the fitted curve at half-maximal effect.

SMILES	Tb PYK inh	RE007 growth inh	LmPK inh	Sm TGR inh
CCc1ccccc1NC(=O)Cn1nnc(C(=O)NCc2ccco2)c1N	5%	nt	nt	0%
CCCN(CCC)C1=N/C(=C\c2ccco2)C(=O)N1c1ccccc1	-1%	-13%	8%	16µM*
Cc1ccc(-c2c(C)n3c4c(=O)n(C)c(=O)n(C)c4nc3n2-c2cccc(O)c2)cc1	7%	nt	nt	-11%
Cc1ccc(-n2nnnc2C(Cl)(Cl)c2nnnn2-c2ccc(C)cc2)cc1	?	2%	-17%	18µM*
Cc1ccc(SCC(=O)OCC(=O)N2CCN(C(=O)c3ccco3)CC2)c(C)c1	1%	5%	nt	45µM*
Cc1ccc2c(c1)N(Cc1cccc(F)c1)C(=O)C(C)O2 (configuration not stated)	3%	-11%	3%	4%
O=C(Nc1ccccc1)NN(C(=O)CCl)c1ccccc1	7%	3%	-6%	3.5µM*
COc1ccc2c(C(=O)CCl)c[nH]c2c1	1%	-15%	2%	4.5µM*
O=C(NCCc1ccccc1)c1cc(-c2ccccc2)nc2n[nH]c(-c3ccccc3)c12	-10%	nt	nt	12%
CC1(C)CC(=O)C(C=NCCN2CCN(C3CC(=O)N(c4ccc(Br)cc4)C3=O)CC2)=C(O)C1 (configuration not stated)	2%	?	-7%	50µM*
Cc1ccc(OC(=O)CN2C(=O)c3ccccc3C2=O)cc1C	1%	-3%	0%	-4%
COc1ccc(-c2nc3cnc(N(C)C)nc3n(CCc3ccccc3)c2=O)cc1	-3%	nt	nt	nt
COC(=O)c1ccc(OC(=O)c2ccccn2)cc1	-4%	-21%	-16%	1%
CCOc1ccc(NC(=O)c2nn(C)c(C(=O)Nc3ccc(OCC)cc3)c2[N+](=O)[O-])cc1	-2%	4%	9%	-11%
O=C(Cn1cc(S(=O)(=O)Cc2ccc(F)cc2)c2ccccc21)NCc1ccccc1Cl	3%[15.4 µM]	nt	nt	7%
COCc1cc(=O)n2[nH]c(-c3ccco3)cc2n1	1%	1%	2%	-11%
CCOc1ccc(N/C(=C(/C(Cl)=C(Cl)Cl)[N+](=O)[O-])n2cncn2)cc1	nt	nt	1%	11µM*
CC(C)(S)C(=O)N[C@H](CS)C(=O)O	-20%	nt	nt	nt
Oc1ccc(O)c(Cc2nc3ccccc3[nH]2)c1	2%	-8%	-16%	6.3µM*
COc1cccc(S(=O)(=O)N(C)C[C@H]2Oc3ncc(Br)cc3C(=O)N([C@@H](C)CO)C[C@@H]2C)c1	-6%	8%	nt	nt
COc1ccc(OC)c2c(C)c(C)[nH]c12	-3%	-7%	-12%	32µM*
CCn1c(-c2c(Cl)c(C)nn2C)n[nH]c1=S	?	16%	-10%	?
COc1cccc(-n2nnnc2S(C)(=O)=O)c1	-9%	-20%	3%	2.8µM*
CCN(C[C@H]1N[C@@](Cc2ccccc2)(C(=O)OC)[C@H]2C(=O)N(C)C(=O)[C@@H]12)S(=O)(=O)c1ccc(-c2ccccc2)cc1	-1%	0%	nt	nt
Cc1cccc(N2CCC(N3CCN(C4CCCCC4)C(CCO)C3)CC2)c1C (configuration not stated)	0%	-15%	8%	5µM*
SMILES	Tb PYK inh	RE007 growth inh	LmPK inh	Sm TGR inh
COc1ccccc1C1C=C(c2ccc(C)cc2)Nc2nnnn21 (configuration not stated)	-2%	0%	3%	-3%
COc1ccc2nc(NC(=O)c3ccoc3C)sc2c1	?	?	5µM*	2%
Oc1ccc([C@H]2CNCc3c2ccc(O)c3O)cc1O	3.2µM*	nt	nt	nt
CN(C)N1C(=O)CC(N2CCCC2)C1=O (configuration not stated)	-4%	?	-3%	22µM*
c1ccc2[nH]c(CCCc3nc4ccccc4[nH]3)nc2c1	-7%	-4%	-2%	-12%
COc1ccc(-c2n[nH]c(=S)n2-c2ccccc2C)cc1OC	?	-22%	?	-28%
CCn1c(C(=O)NCc2ccccc2Br)cc2oc3ccccc3c21	4%	nt	nt	-9%
N#Cc1ccsc1NC(=O)CCS(=O)(=O)c1ccccc1	-3%	8%	-1%	2.8µM*
CCOC(=O)c1ccc(N/C=C/C(=O)c2ccco2)cc1	-11%	-3%	14µM*	-1%
CCC1(C)NC(C(=O)O)Cc2c1[nH]c1ccccc21 (configuration not stated)	-8%	9%	-2%	35µM*
Cc1cn(C)c(CC(=O)Nc2cccc(Cl)c2C)c1C(=O)O	0%	nt	nt	-20%
C#CCNC(=O)C1=C[C@H](c2ccc(Br)cc2)C[C@H](OCc2ccc(CO)cc2)O1	1%	0%	3%	?
O=S(=O)(c1ccccc1)c1nc(-c2ccco2)oc1NCc1ccco1	-6%	14%	5%	35µM*
CN(C)c1ccc(/C=N/NC(=O)c2ccccn2)cc1	?	-23%	13µM*	0%
CN(C)c1ccc(/C=N/NC(=O)c2ccn(C)n2)cc1	-7%	2%	-29%	-5%
C[C@]12CC[C@@H]3c4ccc(O)cc4CC[C@H]3[C@@H]1C[C@H](O)C2O (some centres not stated)	-9%	nt	nt	nt
CN(Cc1cccnc1)C(=O)CCCc1c[nH]c2ccccc12	0%	-6%	-5%	32µM*
COc1ccc(C(=O)Nc2c(C)csc2C(=O)O)cc1	3%	-3%	3%	15%
CCN1C(Nc2ccccc2)=NC[C@@H]1Cc1ccccc1	-10%	-9%	-1%	25µM*
Cc1cc(N2CCCC2)nc2ccc(NC(=S)NC(C)C)cc12	4%	-5%	0%	13µM*
Cc1ccc(N(CC(=O)Nc2ccc(Br)cc2)S(=O)(=O)c2cccs2)cc1	-1%	nt	nt	1%
N#Cc1nc(COc2cccc(Cl)c2)oc1NCCN1CCOCC1	1%	-9%	7%	35µM*
O=C(Nc1ccon1)c1ccc2c(c1)OCO2	-8%	2%	-8%	-4%
COc1ccc2c(c1)sc1ncc(C(=O)NCc3ccc(OC(C)C)cc3)c(=O)n12	-3%	nt	nt	8%
Oc1ccc(C2=NN(c3ccccc3)C(c3ccc(F)cc3)C2)cc1 (configuration not stated)	-1%	40µM*	0%	10%
